Measured values as given in the supplement of paper PMC10849652.
Targets with a hit are over-represented here; the source holds about 7,900 in all. About 0.6% of all pairs of compound and target were hits. A number with no mark means an inactive call.

Legend:
Assay in all cases: log2 fold change, soluble protein after heating vs DMSO (PISA); higher = thermal stabilisation; K562 cells, 10 uM, 30 min; active = over 0.2 and 3.5 SD of the protein, either way, in both replicates (recomputed)
erlotinib = compound: C#Cc1cccc(Nc2ncnc3cc(OCCOC)c(OCCOC)cc23)c1 [erlotinib]
Method in brief: (§1)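 K562 cells (2×10^6 cells/mL) were treated with 10 μM compound for 30 min, and aliquots were heated for 3 min over 48°C-58°C. Pooled aliquots were extracted in PBS with 0.5% NP-40 at 4°C, and the supernatant after 21,000xg for 90 min was measured by TMTpro 16plex LC-MS/MS with channel sums equalised. Reported thermal stability, relative to control samples and from duplicates, is a log2 fold change.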

[1] = compound: C/C(=N\NC(=O)C1=CC(=CC=C1)S(=O)(=O)N2CCOCC2)/C3=C(C=CC(=C3)Cl)O
Method in brief: as §1

[2] = compound: C1=CC(=C(C=C1Cl)C2=NC3=NC=CN=C3C(=N2)NC4=CC=NC=C4)F
Method in brief: as §1

[3] = compound: C1=CC(=CC=C1C2=NC3=C(N2)C=C(C=C3)C(=O)N)OC4=CC=C(C=C4)Cl
Method in brief: as §1

[4] = compound: C1=CC2=C(C=CC(=C2)/C=C\3/C(=O)NC(=NCC4=CC=CS4)S3)N=C1
Method in brief: as §1

[5] = compound: C1=CC2=NC=CN=C2C=C1/C=C/3\C(=O)NC(=O)S3
Method in brief: as §1

[6] = compound: C1=CC=C(C=C1)C2=NC(=C(N2)C3=CC=NC=C3)C4=CC(=C(C=C4)Cl)O
Method in brief: as §1

[7] = compound: C1=CC=C2C(=C1)C3=NNC4=CC=CC(=C43)C2=O
Method in brief: as §1

[8] = compound: C1CCN(C1)C(=O)NC2=CC=CC(=C2)NC3=NC=C(C(=N3)NCCC4=CN=CN4)Br
Method in brief: as §1

[9] = compound: C1CN(CCC1(CC2=CC=C(C=C2)Cl)N)C3=NC=NC4=C3C=CN4
Method in brief: as §1

IRAK-1-4 Inhibitor I = compound: C1COCCN1CCN2C3=CC=CC=C3N=C2NC(=O)C4=CC(=CC=C4)[N+](=O)[O-] [IRAK-1-4 Inhibitor I]
Method in brief: as §1

ibrutinib = compound: C=CC(=O)N1CCC[C@@H](n2nc(-c3ccc(Oc4ccccc4)cc3)c3c(N)ncnc32)C1 [ibrutinib]
Method in brief: as §1

[10] = compound: CC(=O)c1cnc2ccc(-c3cc(Cl)c(O)c(Cl)c3)nc2c1N[C@H]1CC[C@H](CN(C)C)CC1
Method in brief: as §1

ralimetinib = compound: CC(C)(C)Cn1c(N)nc2ccc(-c3[nH]c(C(C)(C)C)nc3-c3ccc(F)cc3)nc21 [ralimetinib]
Method in brief: as §1

[11] = compound: CC(C)(O)CC(=O)NCCn1ccc2ncnc(Nc3ccc(Oc4cccc(C(F)(F)F)c4)c(Cl)c3)c21
Method in brief: as §1

[12] = compound: CC(C)C1=C2N=C(C=C(N2N=C1)NCC3=CC=CC=C3)NCCCCCCN
Method in brief: as §1

[13] = compound: CC(C)C[C@@H](C=O)NC(=O)[C@H](CC(C)C)NC(=O)[C@H](CC(C)C)NC(=O)OCc1ccccc1
Method in brief: as §1

pinometostat = compound: CC(C)N(C[C@H]1O[C@@H](n2cnc3c(N)ncnc32)[C@H](O)[C@@H]1O)[C@H]1C[C@@H](CCc2nc3cc(C(C)(C)C)ccc3[nH]2)C1 [pinometostat]
Method in brief: as §1

[14] = compound: CC1=C(C(CC(=O)N1)C2=CC=C(C=C2)C(F)(F)F)C(=O)NC3=C(C=C4C(=C3)C=NN4)F
Method in brief: as §1

[15] = compound: CC1=C(C2=C(C=C1)C(=O)C3=CC=CC=C3N2CCCN)C
Method in brief: as §1

Chain of UniProt Q969N2 (Q969N2 whole entry, looked up): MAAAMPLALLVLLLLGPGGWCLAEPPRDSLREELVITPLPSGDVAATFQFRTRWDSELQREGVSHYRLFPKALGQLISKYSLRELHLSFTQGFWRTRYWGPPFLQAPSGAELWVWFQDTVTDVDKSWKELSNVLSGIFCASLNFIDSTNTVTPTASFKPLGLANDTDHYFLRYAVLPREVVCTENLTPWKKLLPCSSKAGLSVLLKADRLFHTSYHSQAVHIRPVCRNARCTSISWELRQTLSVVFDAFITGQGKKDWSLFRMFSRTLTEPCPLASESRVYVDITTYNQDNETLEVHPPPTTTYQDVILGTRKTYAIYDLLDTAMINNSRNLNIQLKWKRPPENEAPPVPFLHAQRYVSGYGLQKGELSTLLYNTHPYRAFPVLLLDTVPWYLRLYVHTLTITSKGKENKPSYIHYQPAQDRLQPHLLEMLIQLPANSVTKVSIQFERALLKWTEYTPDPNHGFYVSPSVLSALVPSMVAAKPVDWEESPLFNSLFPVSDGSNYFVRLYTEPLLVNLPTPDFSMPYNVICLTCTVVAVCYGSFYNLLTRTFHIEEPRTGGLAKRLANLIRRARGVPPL
Chain of UniProt Q9NTI5 (Q9NTI5 whole entry, looked up): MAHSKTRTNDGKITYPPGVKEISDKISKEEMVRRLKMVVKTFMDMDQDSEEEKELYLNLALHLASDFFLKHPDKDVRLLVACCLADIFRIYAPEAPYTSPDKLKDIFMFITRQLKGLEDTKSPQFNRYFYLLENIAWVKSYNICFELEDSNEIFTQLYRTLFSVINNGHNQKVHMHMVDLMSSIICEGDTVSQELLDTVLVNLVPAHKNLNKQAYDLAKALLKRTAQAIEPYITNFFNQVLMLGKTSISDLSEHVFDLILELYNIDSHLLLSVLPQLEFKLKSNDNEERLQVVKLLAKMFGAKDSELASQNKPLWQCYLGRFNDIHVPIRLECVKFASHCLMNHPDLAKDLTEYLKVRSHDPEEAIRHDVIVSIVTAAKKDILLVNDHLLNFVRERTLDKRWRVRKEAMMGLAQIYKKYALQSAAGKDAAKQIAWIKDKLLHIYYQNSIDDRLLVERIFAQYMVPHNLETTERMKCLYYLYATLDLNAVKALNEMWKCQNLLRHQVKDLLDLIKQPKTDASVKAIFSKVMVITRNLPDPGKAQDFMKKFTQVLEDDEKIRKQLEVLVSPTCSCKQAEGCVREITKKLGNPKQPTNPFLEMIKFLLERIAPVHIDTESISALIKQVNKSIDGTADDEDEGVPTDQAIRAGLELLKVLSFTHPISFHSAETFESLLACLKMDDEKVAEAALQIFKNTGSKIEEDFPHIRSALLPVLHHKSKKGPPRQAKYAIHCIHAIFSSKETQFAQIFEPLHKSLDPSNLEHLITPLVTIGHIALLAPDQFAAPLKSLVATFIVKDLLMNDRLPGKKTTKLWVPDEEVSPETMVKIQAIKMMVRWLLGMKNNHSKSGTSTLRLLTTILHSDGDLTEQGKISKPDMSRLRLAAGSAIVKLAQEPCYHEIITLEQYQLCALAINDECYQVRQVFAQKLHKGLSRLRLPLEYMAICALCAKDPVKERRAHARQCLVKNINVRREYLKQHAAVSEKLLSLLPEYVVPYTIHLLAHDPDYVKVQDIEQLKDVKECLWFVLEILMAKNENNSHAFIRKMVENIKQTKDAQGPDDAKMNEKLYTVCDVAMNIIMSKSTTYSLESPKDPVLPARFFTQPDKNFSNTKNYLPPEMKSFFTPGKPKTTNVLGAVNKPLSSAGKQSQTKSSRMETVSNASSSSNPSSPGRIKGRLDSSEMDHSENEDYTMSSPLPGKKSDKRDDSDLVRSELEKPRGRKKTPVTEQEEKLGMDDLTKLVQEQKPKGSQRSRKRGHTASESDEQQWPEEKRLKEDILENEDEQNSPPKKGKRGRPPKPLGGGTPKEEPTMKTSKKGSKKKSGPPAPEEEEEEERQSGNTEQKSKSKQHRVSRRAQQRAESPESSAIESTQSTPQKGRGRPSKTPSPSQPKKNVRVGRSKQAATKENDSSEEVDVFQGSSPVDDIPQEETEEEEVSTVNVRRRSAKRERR
Chain of UniProt P54619 (P54619 whole entry, looked up): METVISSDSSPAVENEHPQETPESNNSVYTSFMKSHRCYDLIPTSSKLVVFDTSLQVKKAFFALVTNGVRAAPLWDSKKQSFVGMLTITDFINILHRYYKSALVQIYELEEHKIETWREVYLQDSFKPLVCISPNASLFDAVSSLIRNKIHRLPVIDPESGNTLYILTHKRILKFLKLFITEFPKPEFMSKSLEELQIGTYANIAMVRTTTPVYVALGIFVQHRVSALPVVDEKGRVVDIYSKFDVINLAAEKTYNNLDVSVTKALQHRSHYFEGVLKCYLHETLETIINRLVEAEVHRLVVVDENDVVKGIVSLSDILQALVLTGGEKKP
Chain of UniProt Q15185 (Q15185 whole entry, looked up): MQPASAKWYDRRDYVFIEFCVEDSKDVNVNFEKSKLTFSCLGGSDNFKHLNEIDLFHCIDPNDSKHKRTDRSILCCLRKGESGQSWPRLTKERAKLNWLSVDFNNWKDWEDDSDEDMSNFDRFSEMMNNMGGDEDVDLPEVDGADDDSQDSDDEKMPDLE
Chain of UniProt Q14181 (Q14181 whole entry, looked up): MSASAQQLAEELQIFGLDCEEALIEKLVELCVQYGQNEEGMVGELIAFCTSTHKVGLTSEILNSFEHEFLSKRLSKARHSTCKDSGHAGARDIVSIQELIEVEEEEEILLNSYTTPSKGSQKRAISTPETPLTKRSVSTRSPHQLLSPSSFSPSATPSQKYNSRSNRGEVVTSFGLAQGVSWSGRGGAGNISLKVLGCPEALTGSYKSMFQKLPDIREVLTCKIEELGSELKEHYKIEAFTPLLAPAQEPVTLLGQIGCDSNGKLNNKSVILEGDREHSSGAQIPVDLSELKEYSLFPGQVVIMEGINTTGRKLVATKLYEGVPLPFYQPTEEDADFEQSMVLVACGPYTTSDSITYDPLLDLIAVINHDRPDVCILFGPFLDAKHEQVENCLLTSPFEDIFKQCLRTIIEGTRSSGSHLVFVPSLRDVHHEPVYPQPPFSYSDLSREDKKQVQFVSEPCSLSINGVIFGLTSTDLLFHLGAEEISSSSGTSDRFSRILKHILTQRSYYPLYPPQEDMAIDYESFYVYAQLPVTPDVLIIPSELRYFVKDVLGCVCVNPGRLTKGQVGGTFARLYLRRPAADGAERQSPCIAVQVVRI
Chain of UniProt Q08752 (Q08752 whole entry, looked up): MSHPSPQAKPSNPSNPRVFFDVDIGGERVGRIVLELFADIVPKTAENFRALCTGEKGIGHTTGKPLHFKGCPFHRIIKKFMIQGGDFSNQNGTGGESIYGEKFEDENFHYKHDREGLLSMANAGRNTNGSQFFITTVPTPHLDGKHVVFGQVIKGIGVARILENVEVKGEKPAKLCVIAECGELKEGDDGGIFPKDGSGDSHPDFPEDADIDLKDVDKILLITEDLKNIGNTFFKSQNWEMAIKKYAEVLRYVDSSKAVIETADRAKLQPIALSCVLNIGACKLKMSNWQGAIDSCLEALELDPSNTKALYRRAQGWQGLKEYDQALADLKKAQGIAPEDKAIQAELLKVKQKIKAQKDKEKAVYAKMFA
Chain of UniProt Q93096 (Q93096 whole entry, looked up): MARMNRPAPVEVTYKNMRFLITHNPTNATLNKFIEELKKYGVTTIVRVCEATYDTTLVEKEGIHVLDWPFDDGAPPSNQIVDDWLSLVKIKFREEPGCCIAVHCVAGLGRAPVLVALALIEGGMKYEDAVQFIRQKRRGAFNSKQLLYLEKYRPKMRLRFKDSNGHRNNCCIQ
Chain of UniProt Q99575 (Q99575 whole entry, looked up): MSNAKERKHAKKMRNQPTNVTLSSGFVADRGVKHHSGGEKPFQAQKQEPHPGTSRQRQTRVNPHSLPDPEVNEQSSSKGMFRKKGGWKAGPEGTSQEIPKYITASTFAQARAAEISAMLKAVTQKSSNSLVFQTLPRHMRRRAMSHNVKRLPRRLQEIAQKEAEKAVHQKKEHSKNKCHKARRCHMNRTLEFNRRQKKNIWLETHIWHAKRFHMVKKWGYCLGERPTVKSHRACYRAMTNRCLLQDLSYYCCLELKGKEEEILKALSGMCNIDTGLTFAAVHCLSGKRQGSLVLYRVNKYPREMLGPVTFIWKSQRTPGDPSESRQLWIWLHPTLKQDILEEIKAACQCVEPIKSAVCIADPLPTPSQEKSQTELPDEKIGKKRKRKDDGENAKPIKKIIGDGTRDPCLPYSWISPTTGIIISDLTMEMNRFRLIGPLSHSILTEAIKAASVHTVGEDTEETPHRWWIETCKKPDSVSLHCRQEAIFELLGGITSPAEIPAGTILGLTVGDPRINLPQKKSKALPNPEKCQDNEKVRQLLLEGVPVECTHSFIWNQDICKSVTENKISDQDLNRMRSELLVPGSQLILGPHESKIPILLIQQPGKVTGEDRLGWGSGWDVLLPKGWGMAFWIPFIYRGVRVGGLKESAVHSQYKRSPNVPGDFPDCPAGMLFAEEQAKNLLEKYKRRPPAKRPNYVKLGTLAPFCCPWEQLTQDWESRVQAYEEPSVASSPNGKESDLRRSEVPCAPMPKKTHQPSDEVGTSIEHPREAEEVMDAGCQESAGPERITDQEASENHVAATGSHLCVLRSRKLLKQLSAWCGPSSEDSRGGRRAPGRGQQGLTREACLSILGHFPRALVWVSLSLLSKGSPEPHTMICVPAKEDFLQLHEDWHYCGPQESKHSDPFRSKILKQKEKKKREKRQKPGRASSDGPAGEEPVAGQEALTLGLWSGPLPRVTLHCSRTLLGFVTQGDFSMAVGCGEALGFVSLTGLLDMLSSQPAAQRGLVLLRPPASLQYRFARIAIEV
Chain of UniProt Q8NAV1 (Q8NAV1 whole entry, looked up): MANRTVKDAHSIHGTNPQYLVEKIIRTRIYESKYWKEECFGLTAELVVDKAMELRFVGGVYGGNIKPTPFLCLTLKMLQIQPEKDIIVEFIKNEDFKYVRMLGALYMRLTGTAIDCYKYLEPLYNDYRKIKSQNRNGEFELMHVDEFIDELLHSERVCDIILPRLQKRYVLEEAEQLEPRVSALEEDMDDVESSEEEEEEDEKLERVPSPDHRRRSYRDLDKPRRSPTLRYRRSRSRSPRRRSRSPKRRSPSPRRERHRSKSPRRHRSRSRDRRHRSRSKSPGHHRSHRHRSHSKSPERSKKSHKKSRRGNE

Target	log2 fold change (erlotinib)	log2 fold change [1]	log2 fold change [2]	log2 fold change [3]	log2 fold change [4]	log2 fold change [5]	log2 fold change [6]	log2 fold change [7]	log2 fold change [8]	log2 fold change [9]	log2 fold change (IRAK-1-4 Inhibitor I)	log2 fold change (ibrutinib)	log2 fold change [10]	log2 fold change (ralimetinib)	log2 fold change [11]	log2 fold change [12]	log2 fold change [13]	log2 fold change (pinometostat)	log2 fold change [14]	log2 fold change [15]
PSMC4 (UniProt P43686)	-0.05	-0.092	-0.052	-0.004	-0.023	-0.032	-0.011	0.006	0.04	-0.041	-0.056	-0.012	0.022	0.014	0.029	0.034	-0.249 (active)	0.025	0.02	0.016
POLR2B (UniProt P30876)	-0.008	-0.014	-0.025	0.024	-0.006	0.047	0.045	0.009	0.068	-0.063	-0.095	-0.002	0.262 (active)	0.066	-0.047	0.08	0.03	0.037	-0.031	0.03
PDS5B (UniProt Q9NTI5)	-0.023	0.002	0.001	0.043	0.092	0.12	0.061	0.013	-0.302	-0.287	-0.184	-0.102	-0.052	-0.01	-0.093	-0.166	0.124	0.093	-0.078	0.02
PITRM1 isoform 2 (UniProt Q5JRX3)	-0.004	-0.008	0.012	0.005	0.118	0.007	0.041	0.03	0.023	0.153	0.045	-0.045	-0.046	0.239 (active)	-0.173	-0.026	0.062	-0.042	-0.013	0.006
PSMD13 (UniProt Q9UNM6)	-0.091	-0.026	-0.076	0.002	-0.02	0.013	-0.002	0.044	-0.008	-0.069	-0.048	-0.039	0.048	-0.021	0	0.009	-0.265 (active)	0.09	0.049	0.032
PRPF3 (UniProt O43395)	0.06	0.144	0.069	-0.02	0.015	0.019	0.057	0	-0.07	0.053	-0.018	-0.038	-0.179	-0.008	-0.055	-0.205	-0.001	0	0	-0.2
POLD3 (UniProt Q15054)	0.083	0.131	0.048	-0.031	0.048	0.038	0.027	-0.07	-0.016	-0.099	-0.013	-0.01	-0.043	-0.001	-0.114	-0.357 (active)	-0.117	-0.016	-0.091	0.013
PTGES3 (UniProt Q15185)	0.005	0.095	0.079	-0.05	0.019	0.007	0.043	-0.014	-0.014	-0.049	0.04	0	-0.01	0.017	-0.103	-0.247	-0.079	-0.081	0.008	-0.202
PTMA (UniProt P06454)	0.06	0.159	0.192	0.005	-0.136	0.006	0.197	0.189	-0.148	0.151	0.034	0.049	0.127	0.251	-0.133	0.085	-0.289	-0.092	0.063	-0.021
POLA2 (UniProt Q14181)	0.042	0.086	0.021	-0.033	0.048	0.048	-0.044	-0.013	-0.063	-0.004	0.015	-0.038	-0.073	-0.028	-0.083	-0.258 (active)	0.011	0.041	0	-0.021
PTP4A1 (UniProt Q93096)	0.053	0.083	0.134	0.037	-0.042	0.038	0.062	0.027	-0.096	-0.127	-0.011	-0.05	0.092	-0.096	0.013	-0.049	-0.062	-0.02	0.008	-0.179
PRPF38A (UniProt Q8NAV1)	-0.032	0.035	-0.01	0.049	0	-0.046	0	-0.08	0.008	0.018	0.011	-0.051	-0.237 (active)	0.03	0.012	-0.029	0.005	0.027	0.045	-0.014
PSMC3 (UniProt P17980)	-0.039	-0.107	-0.037	0.008	-0.059	-0.025	-0.002	-0.001	0.026	-0.004	-0.041	-0.021	0.023	0.016	0.007	0.048	-0.213	0.025	0.053	0.023
PRKCD (UniProt Q05655)	-0.01	0.004	0.028	0.065	0.016	0.044	-0.006	-0.008	0.009	-0.001	0.043	-0.027	-0.685 (active)	-0.041	-0.013	-0.004	0.022	0.017	-0.024	0
PRKCB isoform 2 (UniProt P05771)	0.038	0.031	0.038	0	0.086	0.004	0.021	0.037	0	-0.067	0.027	-0.009	-0.373 (active)	0.022	-0.057	-0.049	0.028	0.014	0.013	-0.025
PLIN2 (UniProt Q99541)	0.033	0.028	0.043	-0.038	0.023	0.101	0	-0.089	0.028	-0.068	0.058	0.055	0.005	-0.065	-0.083	-1.11 (active)	-0.014	0.007	-0.031	-0.022
PPID (UniProt Q08752)	0.114	0.111	-0.01	-0.021	0.075	0.007	0.095	0.021	-0.076	-0.118	-0.141	-0.057	-0.013	0.103	-0.152	-0.238	0.053	0.105	-0.006	0.022
PECAM1 (UniProt P16284)	-0.039	0.072	-0.055	0.057	0.054	-0.024	-0.05	-0.133	0.057	0.021	0.021	0.004	-0.031	-0.002	-0.082	0.141	-0.057	0.012	0.039	0.261 (active)
PYGL (UniProt P06737)	-0.012	-0.008	0.001	0.037	0.047	-0.007	-0.02	0.008	-0.004	0.08	0.004	0.033	-0.143	-0.038	0.055	0.068	-0.031	-0.007	0.019	0.021
PRKAG1 isoform 3 (UniProt P54619)	0.025	0.038	-0.016	-0.012	0.083	0.032	0.037	-0.015	-0.007	0.045	0.042	-0.019	-0.266 (active)	0.001	-0.011	-0.067	-0.025	0.015	0.079	0.013
PIGT (UniProt Q969N2)	-0.045	0.037	0.002	0.034	0.009	-0.001	0.011	0.018	-0.006	-0.003	-0.016	0.01	-0.009	0.022	-0.067	-0.089	0.002	0.045	0.018	0.01
PML (UniProt P29590)	0.045	-0.073	0.015	-0.022	-0.043	0.071	0.033	0.007	0.002	-0.005	0.031	0.006	0.052	0.045	0.012	-0.025	-0.05	-0.021	0.07	-0.035
POLR2E (UniProt P19388)	0.022	0.021	0.038	0.057	-0.054	0.007	0.013	-0.02	-0.01	0.011	-0.106	-0.012	0.218	-0.041	-0.061	0.081	0.065	0.108	-0.055	-0.014
PARG (UniProt Q86W56)	0.063	0.067	0.034	-0.015	0.063	0.059	0.043	0.063	-0.079	-0.071	-0.047	-0.022	-0.124	0.045	-0.075	-0.203	0.043	0.059	0.001	0.331 (active)
PLBD2 (UniProt Q8NHP8)	-0.022	-0.048	0.026	0.01	0.009	0.037	0.01	-0.02	-0.018	0.018	0.04	0.009	0.003	-0.071	-0.01	-0.106	0.025	0.001	-0.018	-0.023
POP1 (UniProt Q99575)	-0.01	0.028	-0.015	0.029	-0.011	0.022	0.017	-0.016	0	-0.01	-0.024	0	0.001	0.029	-0.006	0.013	-0.03	0.003	0.008	-0.271 (active)
